Abeta rescue: A-beta toxicity reversal in yeast; yeast expressing A-beta42, growth rescue, OD600, 48 h; response scale: 0% DMSO, 100% iron-clioquinol control; Potency, µM (titrated, usually from 46.1 µM), hits mostly activators; 410,000 tested, 0.063% active; AID 1347071; further: nearly all actives have a fitted effect of over 55% in size
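Yeast growth medium received pinned compounds, then yeast cells expressing toxic A-beta were added; plates incubated at 30 C for 48 hr. Growth read as absorbance at 600 nm, normalized to DMSO and equimolar FeCl3 plus clioquinol controls.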
Mito fusion yeast: mitochondrial division inhibition or fusion activation; S. cerevisiae fusion-defective mutant growth rescue, CellTiterGlo 48 h; Potency, µM (highest dose often 46.1 µM), for the others: at the top dose growth rescue (activation), actives largely listed as activators; 320,000 tested, 0.23% active; AID 485298; further: % of control where 0% means no effect; nearly all actives have a fitted effect of over 45% in size
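Growth-rescue viability read-out: after 48 h at the non-permissive 37C in glycerol/ethanol YPEG, yeast mitochondrial fusion mutants are measured by CellTiterGlo luminescence; compounds (23 nl pinned per well) restoring growth score as division inhibitors or fusion activators.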
aSyn rescue: alpha-synuclein toxicity inhibition in yeast. Yeast expressing alpha-synuclein, growth rescue, BacTiter-Glo, 24 h. Potency, µM (titrated, usually from 46.1 µM), without a hit: at the highest dose growth rescue (activation), most hits filed as activators. 370,000 tested, 0.14% active; further: % of control where 0% means no effect; nearly all actives have a fitted effect of over 65% in size
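Galactose-induced alpha-syn yeast (OD600=0.02, raffinose-pregrown) + pinned cpd, 24 hr, 30 deg C; growth by BacTiter-Glo luminescence. Growth restoration scores as activation.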
FUS suppressor: FUS proteinopathy suppression in yeast | S. cerevisiae FUS-expressing, growth rescue, OD600, 24 h | Potency, µM (highest dose often 76.6 µM), actives largely listed as activators | 390,000 tested, 0.24% active;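 further: plate controls were DMSO vehicle for no effect and reference control for full effect; nearly all actives have a fitted effect of over 55% in size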
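S. cerevisiae expressing FUS from galactose induction served as the toxicity model. Growth after 24hr at 30C, read as absorbance at 600 nm, indicates suppression of toxicity; compounds dosed at several concentrations.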
TDP-43 yeast inh: rescues yeast growth from TDP-43 toxicity; TDP-43 expressing yeast growth rescue, BacTiter-Glo, 24 h; Potency, µM (series often up to 46.1 µM), inactives show at the highest dose growth rescue (activation), actives largely listed as activators; 410,000 tested, 1.8% active; AID 652104; further: % of control where 0% means no effect; nearly all actives have a fitted effect of over 50% in size
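Yeast cells expressing TDP-43 under galactose induction are exposed to compounds for 24 hr at 30 deg C. BacTiter-Glo luminescence measures growth, so protective compounds score as activators.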
* marks the source's active call; other numbers are inactive results; [ ] = remark or other dose. Most compounds without a hit are left out; they make up all but 2.2% or so of the library. The call rests on the fitted dose curve; in most records, active means well fitted curve in the direction sought with a large enough effect; inconclusive means small, poorly fitted or top-dose-only effect, or another doubt; inactive means no such curve, though single readings can be large; an effect the other way counts as inactive or inconclusive. Potency means the concentration at half of the fitted maximal effect.

How did CN1C(=O)C[C@@](C#N)(C(=O)NCC(F)(F)F)[C@H]1c1ccccc1 do in these assays?
FUS suppressor: inactive

How did C[C@H]1COc2cccc(N3CCC[C@H]3CO)c2S(=O)(=O)N1 do in these assays?
Abeta rescue: inactive; aSyn rescue: inconclusive; FUS suppressor: inactive; TDP-43 yeast inh: 0%

Results for COCc1c(C(=O)N2CCN(S(=O)(=O)c3ccccc3Cl)CC2)oc2ccccc12 ?
Abeta rescue: inactive; Mito fusion yeast: 11%; aSyn rescue: 4%; FUS suppressor: inactive; TDP-43 yeast inh: 11µM*

What do the screens show for `CN(C)c1ccc(/C=C/c2ccnc3c(N)cccc23)cc1`?
aSyn rescue: -9%

Results for CCCN(CCC)CCNC(=O)c1cc2c(=O)n(C)c3ccccc3c2n1C ?
Abeta rescue: inactive; Mito fusion yeast: -1%; aSyn rescue: 11µM*; FUS suppressor: inactive; TDP-43 yeast inh: -2%

What do the screens show for `COc1ccc(C(=O)Nc2cccc(OC(=O)c3ccco3)c2)cc1`?
Abeta rescue: inactive; Mito fusion yeast: 1%; aSyn rescue: 1%; FUS suppressor: inactive; TDP-43 yeast inh: 18µM*

Results for CC(C)Cn1cnc2c(SCc3ccccc3F)nc(N)nc21 ?
Abeta rescue: inactive; aSyn rescue: 9%; TDP-43 yeast inh: inconclusive

What do the screens show for `Oc1cc(O)c(/C=C/c2ccnc3ccccc23)c(O)c1`?
aSyn rescue: -4%

Results for O=C(CC1CCCC1)N1CC[C@H]2[C@H](CCCN2Cc2ccc(F)cc2)C1 ?
FUS suppressor: inactive

Results for Cc1c(C=O)c2ccccn2c1C(=O)c1ccc(Cl)c([N+](=O)[O-])c1 ?
Abeta rescue: inactive; Mito fusion yeast: 0%; aSyn rescue: -1%; FUS suppressor: inactive; TDP-43 yeast inh: 5%

How did N#Cc1ccccc1OCC(=O)Nc1nc(-c2ccccn2)cs1 do in these assays?
Abeta rescue: inconclusive; aSyn rescue: inconclusive; FUS suppressor: inactive; TDP-43 yeast inh: 25µM*

What do the screens show for `COc1cccc(-c2nn3c(-c4ccco4)nnc3s2)c1`?
Abeta rescue: inactive; Mito fusion yeast: 8%; FUS suppressor: inactive; TDP-43 yeast inh: 7.1µM*

What do the screens show for `COC(=O)c1sccc1NC(=O)Nc1ccc(C)cc1`?
Abeta rescue: inactive; Mito fusion yeast: -3%; aSyn rescue: -43%; FUS suppressor: inactive; TDP-43 yeast inh: inconclusive

What do the screens show for `CCOc1cccc(/C=C(/C#N)c2nc3ccccc3[nH]2)c1OCC(=O)O`?
Abeta rescue: inactive; Mito fusion yeast: -3%; aSyn rescue: -1%; FUS suppressor: inactive; TDP-43 yeast inh: 13%

Results for CC(C)(C)c1ccc(C(O)c2ncc(-c3ccc(F)cc3)[nH]2)cc1 (stereo not given) ?
Abeta rescue: inactive; aSyn rescue: -3%; FUS suppressor: inactive; TDP-43 yeast inh: -5%

How did O=C(CSc1c2c(nc3cc(Cl)ccc13)CCCC2)N1CCN(c2ccccc2)CC1 do in these assays?
Abeta rescue: inactive; FUS suppressor: inconclusive; TDP-43 yeast inh: 20µM*

Results for COc1ccc(-n2c(C)cc(C(=O)CCl)c2C)cc1 ?
Abeta rescue: inactive; Mito fusion yeast: 3%; aSyn rescue: 11%; FUS suppressor: inactive; TDP-43 yeast inh: 3.2µM*

Results for O=C(c1sccc1Cl)N1CCC(n2nnc3ncccc32)CC1 ?
FUS suppressor: inactive

What do the screens show for `C[C@H]1[C@@H](C(=O)N2CCCC2)Cc2nc3ccccc3nc2C[C@@H]1c1ccccc1`?
FUS suppressor: inactive

Results for Cc1ccccc1-c1nc(-c2cccnc2)no1 ?
Abeta rescue: inactive; Mito fusion yeast: 1%; aSyn rescue: 0%; FUS suppressor: inactive; TDP-43 yeast inh: 14µM*

How did COc1ccc(C(=O)OCCN2C(=O)c3ccccc3C2=O)cc1 do in these assays?
Abeta rescue: inactive; Mito fusion yeast: 5%; aSyn rescue: inconclusive; FUS suppressor: inactive; TDP-43 yeast inh: 2%

How did CCOC(=O)N/N=C\c1ccc([N+](=O)[O-])o1 do in these assays?
Abeta rescue: inactive; Mito fusion yeast: -12%; aSyn rescue: 2%; FUS suppressor: inactive; TDP-43 yeast inh: 11%

Results for O=C(CSc1cnc2ccccc2n1)c1ccc(F)cc1 ?
Abeta rescue: inactive; Mito fusion yeast: 17%; aSyn rescue: 3%; FUS suppressor: inactive; TDP-43 yeast inh: 18µM*

How did COc1ccc(C(=O)c2sc(Nc3ccccc3)nc2N)cc1 do in these assays?
Abeta rescue: inactive; Mito fusion yeast: -3%; aSyn rescue: -3%; FUS suppressor: inactive; TDP-43 yeast inh: 2%

What do the screens show for `COc1ccc(NC(=O)CN(C)C(=O)c2ccc(N3CCCCC3)c([N+](=O)[O-])c2)cc1`?
Abeta rescue: inactive; Mito fusion yeast: 0%; aSyn rescue: 11%; FUS suppressor: inactive; TDP-43 yeast inh: inconclusive

How did COC1=C(OC)C(=O)c2ccccc2C1=O do in these assays?
Mito fusion yeast: 26µM*; aSyn rescue: 10%

How did O=C1N2Cc3ccccc3C2CS(=O)(=O)N1Cc1ccccc1 (stereo not given) do in these assays?
FUS suppressor: inactive

Results for Cc1nc(N2CCC(C)CC2)c2c(C)c(C(=O)Nc3ccc4c(c3)OCCO4)sc2n1 ?
Abeta rescue: inactive; Mito fusion yeast: 24%; aSyn rescue: 3%; FUS suppressor: inactive; TDP-43 yeast inh: 7.1µM*

How did COc1ccccc1CN(C)CC(=O)Nc1cccc(S(=O)(=O)N2CCCCC2)c1 do in these assays?
Abeta rescue: inactive; Mito fusion yeast: -4%; aSyn rescue: 1%; FUS suppressor: inactive; TDP-43 yeast inh: 3.2µM*

What do the screens show for `Cc1cccc(-n2ccnc2SCC(=O)Nc2cccc3ccccc23)c1`?
Abeta rescue: inactive; aSyn rescue: 11%; FUS suppressor: inactive; TDP-43 yeast inh: 22µM*

What do the screens show for `CCOC(=O)c1cccc(N2C(=O)c3ccccc3S2(=O)=O)c1`?
Abeta rescue: inactive; Mito fusion yeast: 2%; FUS suppressor: inactive; TDP-43 yeast inh: 11µM*

Results for COc1ccc(NN=Nc2ccc([N+](=O)[O-])cc2)cc1 ?
Abeta rescue: inconclusive; Mito fusion yeast: -4%; aSyn rescue: -9%; FUS suppressor: inactive; TDP-43 yeast inh: 18µM*

What do the screens show for `CCc1cc(=O)oc2cc3occ(-c4ccc(OC)c(F)c4)c3cc12`?
Abeta rescue: inactive; Mito fusion yeast: 16µM*; aSyn rescue: 11%; FUS suppressor: inactive; TDP-43 yeast inh: 5%

Compound activity: PubChem BioAssay, National Center for Advancing Translational Sciences (NCATS)
